Consider nine molecules from ChEMBL document CHEMBL1961873, “Compounds: GSK PKIS; Assays: Nanosyn kinase panel” (2012).

Assay [1] has as its target T1, Serine/threonine-protein kinase Nek9 (Homo sapiens) (UniProt Q8TD19).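 Further: each value is a mean percent inhibition of NEK9.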
T1 sequence (whole entry): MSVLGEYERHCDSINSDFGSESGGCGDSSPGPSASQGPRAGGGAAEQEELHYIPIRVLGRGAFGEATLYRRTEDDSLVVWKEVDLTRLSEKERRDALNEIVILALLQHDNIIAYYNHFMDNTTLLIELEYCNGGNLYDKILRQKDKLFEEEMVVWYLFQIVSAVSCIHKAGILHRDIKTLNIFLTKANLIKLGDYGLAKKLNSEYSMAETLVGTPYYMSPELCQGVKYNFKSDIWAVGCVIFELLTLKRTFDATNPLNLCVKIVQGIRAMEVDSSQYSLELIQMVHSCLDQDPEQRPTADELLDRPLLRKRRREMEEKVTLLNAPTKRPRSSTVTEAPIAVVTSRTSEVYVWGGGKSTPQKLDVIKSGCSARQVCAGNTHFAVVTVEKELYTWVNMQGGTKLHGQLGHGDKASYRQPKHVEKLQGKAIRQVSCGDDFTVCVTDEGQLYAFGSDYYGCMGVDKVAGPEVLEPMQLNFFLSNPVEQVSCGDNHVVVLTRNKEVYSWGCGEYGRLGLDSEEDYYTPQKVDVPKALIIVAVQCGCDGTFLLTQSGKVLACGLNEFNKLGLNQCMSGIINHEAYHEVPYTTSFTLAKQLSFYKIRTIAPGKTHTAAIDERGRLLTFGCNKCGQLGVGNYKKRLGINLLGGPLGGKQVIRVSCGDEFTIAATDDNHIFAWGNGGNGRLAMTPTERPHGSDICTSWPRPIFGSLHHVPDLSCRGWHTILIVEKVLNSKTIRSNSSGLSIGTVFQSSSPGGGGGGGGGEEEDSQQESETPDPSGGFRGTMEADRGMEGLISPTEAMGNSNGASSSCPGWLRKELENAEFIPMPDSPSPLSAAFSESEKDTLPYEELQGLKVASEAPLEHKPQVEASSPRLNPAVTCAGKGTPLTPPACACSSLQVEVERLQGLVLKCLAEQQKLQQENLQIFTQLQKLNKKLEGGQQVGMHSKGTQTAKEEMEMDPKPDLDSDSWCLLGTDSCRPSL
The conditions noted are these: at 1 µM.

Assay [2] concerns the target Serine/threonine-protein kinase PLK1 (Homo sapiens) (UniProt P53350). The note with it: at 0.1 µM.
Assay [3] has the same target. The conditions noted are these: at 1 µM.
The target in assay [4] is T2, Dual specificity protein kinase TTK (Homo sapiens) (UniProt P33981).
T2 sequence (whole entry): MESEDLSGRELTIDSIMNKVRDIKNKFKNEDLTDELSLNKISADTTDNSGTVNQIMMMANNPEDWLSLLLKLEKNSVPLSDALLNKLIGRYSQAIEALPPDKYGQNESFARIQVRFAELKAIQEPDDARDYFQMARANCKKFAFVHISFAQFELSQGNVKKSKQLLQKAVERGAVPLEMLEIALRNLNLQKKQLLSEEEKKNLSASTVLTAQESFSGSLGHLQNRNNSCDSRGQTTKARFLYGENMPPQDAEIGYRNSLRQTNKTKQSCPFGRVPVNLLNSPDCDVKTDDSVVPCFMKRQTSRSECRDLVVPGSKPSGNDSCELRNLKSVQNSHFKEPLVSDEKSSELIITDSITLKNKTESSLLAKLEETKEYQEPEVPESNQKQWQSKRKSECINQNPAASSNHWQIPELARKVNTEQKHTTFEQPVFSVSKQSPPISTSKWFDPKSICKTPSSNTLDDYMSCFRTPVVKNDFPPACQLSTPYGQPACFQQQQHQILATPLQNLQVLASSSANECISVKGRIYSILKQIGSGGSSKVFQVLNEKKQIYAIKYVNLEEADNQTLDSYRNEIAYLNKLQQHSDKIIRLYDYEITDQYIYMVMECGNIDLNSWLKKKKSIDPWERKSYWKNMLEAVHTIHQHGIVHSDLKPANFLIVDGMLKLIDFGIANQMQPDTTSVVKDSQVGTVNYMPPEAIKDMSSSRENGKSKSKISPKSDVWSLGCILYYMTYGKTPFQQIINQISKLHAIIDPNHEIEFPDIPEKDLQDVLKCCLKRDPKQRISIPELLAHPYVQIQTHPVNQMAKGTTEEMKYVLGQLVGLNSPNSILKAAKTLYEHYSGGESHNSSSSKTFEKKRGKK
The note with it: at 0.1 µM.

Assay [5] has as its system T3, Receptor-type tyrosine-protein kinase FLT3 (Homo sapiens), P36888 [D835Y].
T3 sequence (whole entry): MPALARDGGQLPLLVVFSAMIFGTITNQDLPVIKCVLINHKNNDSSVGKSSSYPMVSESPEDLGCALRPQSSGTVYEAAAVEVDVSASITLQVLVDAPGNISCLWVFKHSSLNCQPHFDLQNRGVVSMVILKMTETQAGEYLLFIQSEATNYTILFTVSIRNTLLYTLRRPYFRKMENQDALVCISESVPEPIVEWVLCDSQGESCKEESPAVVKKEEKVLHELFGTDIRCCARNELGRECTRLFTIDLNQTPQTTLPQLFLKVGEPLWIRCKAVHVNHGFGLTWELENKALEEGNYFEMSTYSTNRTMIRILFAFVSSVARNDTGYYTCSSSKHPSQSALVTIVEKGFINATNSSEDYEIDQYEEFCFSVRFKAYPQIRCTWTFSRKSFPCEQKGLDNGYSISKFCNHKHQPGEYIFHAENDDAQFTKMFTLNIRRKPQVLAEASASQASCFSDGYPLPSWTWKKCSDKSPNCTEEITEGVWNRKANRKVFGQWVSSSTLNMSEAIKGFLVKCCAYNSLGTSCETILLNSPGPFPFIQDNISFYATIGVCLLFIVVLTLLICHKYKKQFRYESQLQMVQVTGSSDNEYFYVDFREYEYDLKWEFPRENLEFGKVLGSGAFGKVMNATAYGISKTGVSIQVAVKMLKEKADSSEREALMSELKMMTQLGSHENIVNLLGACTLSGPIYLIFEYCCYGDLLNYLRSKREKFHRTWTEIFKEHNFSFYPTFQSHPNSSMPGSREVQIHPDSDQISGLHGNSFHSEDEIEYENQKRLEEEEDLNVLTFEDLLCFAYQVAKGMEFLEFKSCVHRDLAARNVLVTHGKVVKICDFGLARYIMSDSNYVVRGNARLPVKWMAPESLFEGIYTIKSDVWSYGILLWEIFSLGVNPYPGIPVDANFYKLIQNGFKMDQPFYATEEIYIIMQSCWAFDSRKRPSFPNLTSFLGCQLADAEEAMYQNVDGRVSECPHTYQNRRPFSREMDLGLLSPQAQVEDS
The conditions noted are these: at 1 µM.

Assay [6] concerns the target Vascular endothelial growth factor receptor 3 (Homo sapiens) (UniProt P35916). The note with it: at 0.1 µM.
Assay [7] has the same target. The note with it: at 1 µM.
In assay [8] the target is Macrophage colony-stimulating factor 1 receptor (Homo sapiens) (UniProt P07333). The conditions noted are these: at 0.1 µM.
Assay [9] shares this target. The note with it: at 1 µM.
Assay [10] has as its target Tyrosine-protein kinase Fyn (Homo sapiens) (UniProt P06241). The note with it: at 0.1 µM.

Vascular endothelial growth factor receptor 3 (Homo sapiens), sequence (P35916 whole entry): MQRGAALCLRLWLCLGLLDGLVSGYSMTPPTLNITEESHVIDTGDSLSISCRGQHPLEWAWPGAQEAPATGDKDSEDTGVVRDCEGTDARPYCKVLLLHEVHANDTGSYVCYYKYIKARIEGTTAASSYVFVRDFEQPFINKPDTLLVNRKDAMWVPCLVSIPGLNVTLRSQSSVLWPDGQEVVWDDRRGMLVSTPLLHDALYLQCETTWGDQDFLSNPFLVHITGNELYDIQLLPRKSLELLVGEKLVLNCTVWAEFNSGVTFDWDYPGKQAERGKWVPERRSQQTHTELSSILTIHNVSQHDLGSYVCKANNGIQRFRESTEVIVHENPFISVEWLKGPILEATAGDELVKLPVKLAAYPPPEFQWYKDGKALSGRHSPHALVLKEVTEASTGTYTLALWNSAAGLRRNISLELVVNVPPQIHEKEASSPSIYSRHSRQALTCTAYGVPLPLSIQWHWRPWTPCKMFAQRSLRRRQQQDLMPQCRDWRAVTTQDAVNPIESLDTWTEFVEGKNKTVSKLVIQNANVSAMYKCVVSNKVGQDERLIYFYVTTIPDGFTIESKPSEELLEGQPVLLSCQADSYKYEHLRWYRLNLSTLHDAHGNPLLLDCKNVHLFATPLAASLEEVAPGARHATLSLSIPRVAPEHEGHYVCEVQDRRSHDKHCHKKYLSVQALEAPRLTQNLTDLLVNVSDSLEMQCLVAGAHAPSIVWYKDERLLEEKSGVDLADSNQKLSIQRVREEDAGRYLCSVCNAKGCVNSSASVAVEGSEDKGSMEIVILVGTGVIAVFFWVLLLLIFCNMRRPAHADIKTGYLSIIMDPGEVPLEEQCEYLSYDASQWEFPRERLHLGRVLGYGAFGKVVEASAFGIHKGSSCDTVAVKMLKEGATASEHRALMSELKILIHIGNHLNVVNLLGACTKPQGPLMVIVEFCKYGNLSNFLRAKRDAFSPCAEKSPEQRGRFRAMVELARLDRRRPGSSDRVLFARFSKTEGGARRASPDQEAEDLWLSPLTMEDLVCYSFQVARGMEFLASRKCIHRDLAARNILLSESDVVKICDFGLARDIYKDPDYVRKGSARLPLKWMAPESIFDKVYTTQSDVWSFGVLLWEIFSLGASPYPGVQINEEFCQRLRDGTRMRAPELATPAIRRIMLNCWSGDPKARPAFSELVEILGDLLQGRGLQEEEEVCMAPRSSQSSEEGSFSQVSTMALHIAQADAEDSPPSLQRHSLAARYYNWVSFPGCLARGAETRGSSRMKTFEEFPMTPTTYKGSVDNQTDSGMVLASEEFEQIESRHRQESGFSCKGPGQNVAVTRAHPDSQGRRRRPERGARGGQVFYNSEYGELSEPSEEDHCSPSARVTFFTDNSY
Tyrosine-protein kinase Fyn (Homo sapiens), sequence (P06241 2-537 limits assumed): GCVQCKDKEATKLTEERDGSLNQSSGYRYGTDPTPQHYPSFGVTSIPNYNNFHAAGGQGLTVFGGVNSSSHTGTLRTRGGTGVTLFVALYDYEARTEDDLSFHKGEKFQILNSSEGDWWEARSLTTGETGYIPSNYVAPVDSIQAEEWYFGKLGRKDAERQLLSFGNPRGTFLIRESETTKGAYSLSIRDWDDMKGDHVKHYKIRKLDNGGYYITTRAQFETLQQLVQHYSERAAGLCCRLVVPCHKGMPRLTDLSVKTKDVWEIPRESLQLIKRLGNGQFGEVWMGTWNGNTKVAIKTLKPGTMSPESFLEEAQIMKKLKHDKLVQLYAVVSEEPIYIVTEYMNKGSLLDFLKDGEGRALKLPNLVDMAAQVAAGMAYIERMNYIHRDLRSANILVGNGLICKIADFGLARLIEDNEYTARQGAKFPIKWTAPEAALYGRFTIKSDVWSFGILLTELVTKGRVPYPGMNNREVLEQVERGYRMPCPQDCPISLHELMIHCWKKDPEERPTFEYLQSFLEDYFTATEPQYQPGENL
Macrophage colony-stimulating factor 1 receptor (Homo sapiens), sequence (P07333 whole entry): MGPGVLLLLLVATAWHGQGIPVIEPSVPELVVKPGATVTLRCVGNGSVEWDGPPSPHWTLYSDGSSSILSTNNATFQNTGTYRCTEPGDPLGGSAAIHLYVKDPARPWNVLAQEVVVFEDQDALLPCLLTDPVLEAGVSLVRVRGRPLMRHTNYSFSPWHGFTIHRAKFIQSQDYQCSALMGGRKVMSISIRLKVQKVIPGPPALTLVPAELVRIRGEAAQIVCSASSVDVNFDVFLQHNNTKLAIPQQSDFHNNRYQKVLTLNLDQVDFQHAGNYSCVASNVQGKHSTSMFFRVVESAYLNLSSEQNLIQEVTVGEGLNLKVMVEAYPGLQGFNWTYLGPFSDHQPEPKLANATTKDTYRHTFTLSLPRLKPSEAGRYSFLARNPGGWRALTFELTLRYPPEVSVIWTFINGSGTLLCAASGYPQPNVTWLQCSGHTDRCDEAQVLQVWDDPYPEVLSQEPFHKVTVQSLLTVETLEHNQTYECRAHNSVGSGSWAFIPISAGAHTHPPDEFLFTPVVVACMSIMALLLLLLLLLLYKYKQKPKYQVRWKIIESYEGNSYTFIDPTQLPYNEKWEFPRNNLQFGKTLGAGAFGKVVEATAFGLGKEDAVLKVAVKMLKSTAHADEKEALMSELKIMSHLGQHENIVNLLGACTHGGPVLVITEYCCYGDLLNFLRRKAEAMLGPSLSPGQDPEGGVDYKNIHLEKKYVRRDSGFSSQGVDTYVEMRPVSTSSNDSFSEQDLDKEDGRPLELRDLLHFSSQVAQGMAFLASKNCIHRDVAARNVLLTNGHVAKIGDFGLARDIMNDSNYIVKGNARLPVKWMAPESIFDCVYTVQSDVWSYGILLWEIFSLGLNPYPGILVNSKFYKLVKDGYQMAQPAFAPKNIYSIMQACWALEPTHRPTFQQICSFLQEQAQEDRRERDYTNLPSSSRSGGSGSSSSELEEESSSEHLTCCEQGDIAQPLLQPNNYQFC
Serine/threonine-protein kinase PLK1 (Homo sapiens), sequence (P53350 whole entry): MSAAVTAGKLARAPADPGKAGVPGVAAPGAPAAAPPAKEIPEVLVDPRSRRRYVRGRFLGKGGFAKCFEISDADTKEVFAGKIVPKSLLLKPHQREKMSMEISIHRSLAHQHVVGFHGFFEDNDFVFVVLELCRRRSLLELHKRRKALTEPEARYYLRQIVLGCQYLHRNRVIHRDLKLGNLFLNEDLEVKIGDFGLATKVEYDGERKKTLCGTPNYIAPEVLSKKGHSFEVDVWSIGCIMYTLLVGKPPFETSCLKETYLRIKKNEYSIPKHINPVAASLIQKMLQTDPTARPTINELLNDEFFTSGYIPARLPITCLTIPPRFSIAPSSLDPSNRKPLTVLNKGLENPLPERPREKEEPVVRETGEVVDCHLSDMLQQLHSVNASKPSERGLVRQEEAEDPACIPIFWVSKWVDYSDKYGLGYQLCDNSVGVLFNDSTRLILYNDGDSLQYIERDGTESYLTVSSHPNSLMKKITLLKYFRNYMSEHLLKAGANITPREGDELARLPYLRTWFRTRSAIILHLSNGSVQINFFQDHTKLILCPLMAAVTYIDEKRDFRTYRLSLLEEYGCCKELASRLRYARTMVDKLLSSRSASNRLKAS

Usually inhibition stands for the relative decrease from the control value, in per cent. As to `NS(=O)(=O)c1ccc(N/N=C2\C(=O)Nc3ccc4ncccc4c32)cc1`, the inhibition came out at 41% in assay [1]; 2.36% in [2]; 2.5% in assay [3]; 61.2% in assay [4]; 80.4% in [5]; 43.9% in assay [6]. The inhibition in assay [7] is 86%; in assay [8] it was 34.8%; in assay [9], 79.3%; in [10], 8.75%.

`CCn1c(-c2nonc2N)nc2ccccc21`: the inhibition in assay [1] was 0.94%; in [2], 6.53%; in [3], 2.85%; in assay [4], 3.51%; in assay [5], -3.67%; in [6], 5.92%. The inhibition in assay [7] is 5.29%; in [8] it was 0.61%; in assay [9], 2.71%; in assay [10] it was 0.86%.

With `COc1ccc(-c2cc3c(N)ncnc3o2)cc1`, the inhibition is 2.28% in assay [1]; -1.11% in assay [2]; -1.15% in assay [3]; 0.22% in [4]; 1.63% in assay [5]; 0.51% in assay [6]. Besides, the inhibition in assay [7] is 4.44%; in assay [8], 2.06%; in assay [9], 17.9%; in [10] it was 0.82%.

In the case of `Cc1ccc(O)cc1Nc1ccnc2cc(-c3ccccn3)ccc12`, the inhibition in [1] is -1.26%; in assay [2], 3.38%; in assay [3], 4.98%; in assay [4], 6.34%; in assay [5], 4.47%; in assay [6] it was 62.5%. Further, the inhibition in [7] stood at 88.8%; in assay [8] it was 4.3%; in assay [9], 20.4%; in assay [10] it was 55.6%.

Turning to `O=C(O[C@H]1CN[C@H](C#Cc2cc3ncnc(Nc4ccc(Cc5ccccc5)cc4)c3s2)C1)N1CCOCC1`, the inhibition in [1] is 7.49%; in assay [2], 1.59%; in [3] it was 1.47%; in assay [4], 3.54%; in [5], -0.77%; in assay [6], -2.62%. The inhibition is 4.62% in assay [7], -3.48% in assay [8], 3.66% in assay [9] and -0.06% in assay [10].

As to `COc1cc2c(cc1Nc1nc(Nc3ccsc3C(N)=O)c3cc[nH]c3n1)N(C(=O)CN(C)C)CCC2(C)C`, the inhibition turned out to be 9.86% in assay [1]; 56.7% in assay [2]; 89.4% in assay [3]; 40% in assay [4]; 22.1% in [5]; 3.15% in [6]. Moreover, the inhibition in [7] was determined as 5.12%; in [8], 81.7%; in assay [9] it was 94.3%; in [10] it was 0.64%.

As for `Fc1ccc(-c2cc(-c3c[nH]nc3-c3ccccn3)ccn2)cc1`, the inhibition was 12.6% in [1]; 3.3% in assay [2]; 3.1% in [3]; 11.3% in assay [4]; 0.71% in [5]; -1.38% in assay [6]. In addition, the inhibition in [7] stood at 1.05%; in [8] it was 0.08%; in assay [9], 3.27%; in assay [10] it was 3.45%.

In the case of `CN1CCC(n2cnc(-c3ccc(F)cc3)c2-c2ccnc(N)n2)CC1`, the inhibition in [1] is 11.4%; in [2] it was 2.4%; in assay [3] it was 0.91%; in assay [4] it was 5.14%; in [5] it was 1.95%; in assay [6], 1.56%. Also, the inhibition was determined as 2.31% in assay [7], 2.19% in [8], 6.29% in assay [9] and 0.4% in assay [10].

`Fc1ccc(-c2nn3ncccc3c2-c2ccnc(Nc3ccc4c(c3)OCCO4)n2)cc1`: the inhibition in assay [1] came out at 12%; in assay [2], 3.5%; in [3], 28.8%; in assay [4] it was 8.44%; in [5], 2.87%; in assay [6], 7.5%. Besides, the inhibition in [7] turned out to be 47.7%; in [8], 14.4%; in [9], 59.1%; in assay [10], 47%.
